# Experimental data from the supplement of paper PMC6555819.
# System: PPARg:RXRa (NR concentration 180 nM, RXRa partner concentration 90 nM)
# Experiment: PBM binding z-score (relative to random genomic background probes); higher = stronger binding; sequences stand for … in GC…GCGATTGACAGCGTAGAATGAAGG
# How it was run: (§1)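 Antibodies against each partner of ligand-free nuclear receptor dimers (one per run) detected binding on custom Agilent 4×180K protein-binding microarrays after 1 h incubation. The double-stranded probes had 34-nt variable regions carrying direct-repeat seeds, single-nucleotide variants, half-site ablations and random human genomic background sequences. Binding z-scores, from regression-normalized fluorescence, use the random background probes as reference.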
row,Sequence,PBM binding z-score
1,CAAACTAGGTTAAGAGGTCAAAGTCCGCTTCCCG,7.84
2,CGTCCAAGGTCAGCAGGTCCGTGAAAGCGACGTG,2.24
3,CGTCATAGTTCAACTAAGGTAACGTAAAGCACGC,1.66
4,ACCTCTAGGTAAAAGTTCAGTGAATCCCGAGGAT,7.09
5,GCATATAGGTAATACAAGGTGAAAGCCCGATTGT,1.34
6,CGAACTAGGTCATTGACAGTACAGTGAATAGTAA,7.68
7,AGTCAAAGTTCATTAGGTAACGTAAGATTCAGCT,6.37
8,TCTTGTAGATCAACCGGAGGTTAAGAAAGATCGA,-0.257
9,CGAACTAGGTCAGAACAGGCCAGTGAAGGATGAT,4.88
10,ATCTCTAGGTAAGACTCAGTTCAGTTAAGAACGC,0.0463
11,AGAATGAGCTTACCAAAGATCAGGGAAACGCTTG,0.53
12,GATACAGGATCAAGGCCAGAGTACGCGTATTGAT,0.979
13,CGAACTAGGTCAGAACAGGACTGTGAAGGATGAT,5.13
14,GCTGCTAGGGCAACTGATGGTCAGCTAAAGCTCG,-0.394
15,CTCGAAAGGTCGTGCTCGGGTGAGTATACCAAAC,2.25
16,GCTTGTAGATCAAGGTTAAGACAGACTAAGCTAA,1.25
17,TCTATTAGCTGATTAGGGCAACCGAAACAGCGGA,-0.00749
18,ACTTACGGGTCAAAGAGGTTATAGCACGCGTATA,5.28
19,TCTAGTTGGTCAAAGGACACACACTCGAAATGCG,4.59
20,GCTGCTAGCTCAGGTTGGTCAGCTAACGGGTACG,-0.612

row,Sequence,PBM binding z-score
1,GCTGCTAGGTCAACTGATGGGCAGCTAAAGCTCG,2.39
2,CGGACTGGGGCATAAGGTTACCATAAGCCAGCCC,4.19
3,CCTACTGGGCCAAAGGTCATTGCTTCCAATGCTC,11.3
4,TCTATCAGTTGATTAGGGCAACCGAAACAGCGGA,0.346
5,TCGAGTAGGTGAGGGGCATTCAGAATGGCGTCGA,1.99
6,CCGAATGGGGCATAAGGTTACCATAAGCCAGCCC,2.29
7,CGTCCAAGGTCAATGCTAGGTCCGTGAAAGCATT,3.19
8,CCGACTGGGGCAGAAAGGTTATCATACCATCCGG,1.7
9,AGAATGAGGTTACCAAAGAGCAGGGAAACGCTTG,2.22
10,TCTTGTAGAGCAGCAGGTTAAGAAAGCTGGCCAA,-0.553
11,CAAACTAGATCACAGAGGTCAAAGTCCGTGCGTA,4.26
12,CCTACAGGGCCATTCAGAGGTCATTGATCATATG,0.853
13,CGAACTAGCTCATTGACAGGACAGTGAATAGTAA,0.0799
14,GGAACGAGGGCATTCGGGTTGATAGCATGGCGAT,0.887
15,CTCGAAAGGTCCTGCTCAGGTGAGTATACCAAAC,-0.342
16,AGAATGAGGATATACGTAGATCAGGGAAGAAAGT,0.977
17,ATCGAAAGGTCTAGGTGAGTATAGAGAAAGGGAA,0.509
18,TTACCAAGGTGAGCTGAGGTCGTTGATCCAACTC,0.0695
19,GATACAGAGTCAAGGCCAGAGTACGCGTATTGAT,0.646
20,CGTCCAAGGTCAGAGAGATCAGTGAATGCCGAGT,2.1

# System: PPARg:RXRa 270nM:90nM, anti-RXR (NR concentration 270 nM, RXRa partner concentration 90 nM)
# Experiment: as above
# How it was run: as §1
row,Sequence,PBM binding z-score
1,CAAACTAGGTTAAGAGGTCAAAGTCCGCTTCCCG,7.23
2,CGTCCAAGGTCAGCAGGTCCGTGAAAGCGACGTG,3.15
3,CGTCATAGTTCAACTAAGGTAACGTAAAGCACGC,2.25
4,ACCTCTAGGTAAAAGTTCAGTGAATCCCGAGGAT,7.47
5,GCATATAGGTAATACAAGGTGAAAGCCCGATTGT,1.08
6,CGAACTAGGTCATTGACAGTACAGTGAATAGTAA,6.38
7,AGTCAAAGTTCATTAGGTAACGTAAGATTCAGCT,6.16
8,TCTTGTAGATCAACCGGAGGTTAAGAAAGATCGA,1.55
9,CGAACTAGGTCAGAACAGGCCAGTGAAGGATGAT,4.38
10,ATCTCTAGGTAAGACTCAGTTCAGTTAAGAACGC,0.424
11,AGAATGAGCTTACCAAAGATCAGGGAAACGCTTG,0.206
12,GATACAGGATCAAGGCCAGAGTACGCGTATTGAT,0.356
13,CGAACTAGGTCAGAACAGGACTGTGAAGGATGAT,4.21
14,GCTGCTAGGGCAACTGATGGTCAGCTAAAGCTCG,-0.642
15,CTCGAAAGGTCGTGCTCGGGTGAGTATACCAAAC,3.88
16,GCTTGTAGATCAAGGTTAAGACAGACTAAGCTAA,2.16
17,TCTATTAGCTGATTAGGGCAACCGAAACAGCGGA,1.41
18,ACTTACGGGTCAAAGAGGTTATAGCACGCGTATA,5.31
19,TCTAGTTGGTCAAAGGACACACACTCGAAATGCG,5.5
20,GCTGCTAGCTCAGGTTGGTCAGCTAACGGGTACG,-0.997

row,Sequence,PBM binding z-score
1,GCTGCTAGGTCAACTGATGGGCAGCTAAAGCTCG,3.09
2,CGGACTGGGGCATAAGGTTACCATAAGCCAGCCC,4.81
3,CCTACTGGGCCAAAGGTCATTGCTTCCAATGCTC,9.77
4,TCTATCAGTTGATTAGGGCAACCGAAACAGCGGA,1.61
5,TCGAGTAGGTGAGGGGCATTCAGAATGGCGTCGA,3.31
6,CCGAATGGGGCATAAGGTTACCATAAGCCAGCCC,3.95
7,CGTCCAAGGTCAATGCTAGGTCCGTGAAAGCATT,3.97
8,CCGACTGGGGCAGAAAGGTTATCATACCATCCGG,2.27
9,AGAATGAGGTTACCAAAGAGCAGGGAAACGCTTG,2.47
10,TCTTGTAGAGCAGCAGGTTAAGAAAGCTGGCCAA,1.04
11,CAAACTAGATCACAGAGGTCAAAGTCCGTGCGTA,4.86
12,CCTACAGGGCCATTCAGAGGTCATTGATCATATG,1.79
13,CGAACTAGCTCATTGACAGGACAGTGAATAGTAA,-0.461
14,GGAACGAGGGCATTCGGGTTGATAGCATGGCGAT,0.703
15,CTCGAAAGGTCCTGCTCAGGTGAGTATACCAAAC,0.119
16,AGAATGAGGATATACGTAGATCAGGGAAGAAAGT,-0.177
17,ATCGAAAGGTCTAGGTGAGTATAGAGAAAGGGAA,0.366
18,TTACCAAGGTGAGCTGAGGTCGTTGATCCAACTC,0.731
19,GATACAGAGTCAAGGCCAGAGTACGCGTATTGAT,-0.0744
20,CGTCCAAGGTCAGAGAGATCAGTGAATGCCGAGT,2.59
